A selection: hits, their analogues and other compounds. The true share with any hit is near 3.1%.
Bead autofluor – compound fluorescence in toxin protease inhibitor counterscreen. fluorescence intensity (test concentration not listed). compound autofluorescence counterscreen, microsphere flow cytometry; active compounds read high. AID 624483. 360,000 tested, 3.1% active; in the data active = fluorescence intensity above about 16000; inconclusive = no clear call, values can overlap the other calls
BoNT F protease – BoNT F light chain protease inhibition; 360,000 tested, 0.22% active; AID 588497; Multiplex microsphere protease cleavage assay, flow cytometry; inhibition, % at 10 µM; in the data active = inhibition above about 35%, passing the limit was not always enough; inconclusive = no clear call, values can overlap the other calls
Anthrax LF prot – anthrax lethal factor protease inhibition; multiplex microsphere protease cleavage assay, LF; inhibition, % at 10 µM; 360,000 tested, 0.12% active; AID 588501
SSB-PriA inh – inhibitors of Klebsiella pneumoniae PriA binding to SSB C-terminal tail; 430,000 tested, 0.6% active; AlphaScreen SSBct-PriA binding, biotinylated peptide; inhibition, % at 33 µM; AID 1272365; in the data active = inhibition mostly above about 37%, no sharp cut-off; inactive = mostly below about 20%
BoNT A protease – blocks Botulinum neurotoxin A light chain protease; multiplex microsphere protease substrate cleavage, flow cytometry; inhibition, % at 10 µM; 360,000 tested, 0.17% active
Of the large screens only hits and unclear results are named; the others gave an inactive call. Cut-off read from the data, not from the text of the source, unless noted: active = inhibition above about 30%; inconclusive = no clear call, values can overlap the other calls; inactive = below that.

COc1ccc(C(=O)NCc2cccc(Cl)c2)cc1S(=O)(=O)N1CCOCC1	none
CC1(C)Cc2cccc(OCC(=O)N3CCc4nc(NC(=O)c5ccsc5)sc4C3)c2O1	none (no result: Bead autofluor, BoNT F protease, Anthrax LF prot, BoNT A protease)
Cc1nc(CSc2nc3sc4c(c3c(=O)n2-c2ccccc2)CCCCC4)cs1	none (no result: Bead autofluor, BoNT F protease, Anthrax LF prot, BoNT A protease)
CC(=O)Nc1ccc(S(=O)(=O)N2CCCC(c3nnc(-c4cccs4)o3)C2)cc1 (stereo unspecified)	none (no result: Bead autofluor, BoNT F protease, Anthrax LF prot, BoNT A protease)
CC(C)Cc1cc(C(=O)NCc2ccco2)no1	SSB-PriA inh 96
O=C(c1cccc(C(F)(F)F)c1)N1CCC(Cn2ccnc2-c2ccccc2)CC1	none (no result: Bead autofluor, BoNT F protease, Anthrax LF prot, BoNT A protease)
CCOc1ccc(-c2noc(CS(=O)(=O)c3ccc(Cl)cc3)n2)cc1	none (no result: Bead autofluor, BoNT F protease, Anthrax LF prot, BoNT A protease)
O=S(=O)(c1ccc2c(c1)OCCO2)N1CCC(c2ccsc2)CC1	none (no result: Bead autofluor, BoNT F protease, Anthrax LF prot, BoNT A protease)
Cc1cc2ncc(NC(=O)c3ccc(S(=O)(=O)N4CCCCC4)cc3)cn2n1	none (no result: Bead autofluor, BoNT F protease, Anthrax LF prot, BoNT A protease)
CCc1nccn1CC1CCN(C(=O)Nc2c(F)cccc2F)CC1	none (no result: Bead autofluor, BoNT F protease, Anthrax LF prot, BoNT A protease)
O=C(O)CSc1ncnc2sc3c(c12)CCC3	Bead autofluor 19351
CCn1c(SCC(O)c2ccccc2)nnc1-c1ccccc1 (stereo unspecified)	none
Nc1cc(=O)[nH]c(SCC(=O)N2CCc3ccccc3C2)n1	Bead autofluor 20269
O=C(NCCSC1CCOCC1)c1ccc2noc(-c3ccccc3)c2c1	none (no result: Bead autofluor, BoNT F protease, Anthrax LF prot, BoNT A protease)
CN1CCN(c2ccccc2NC(=O)Cc2ccc(Cl)cc2)CC1	Bead autofluor 21557
CC1CC2(O)c3no[n+]([O-])c3CCC2N1O (stereo unspecified)	Bead autofluor 22460
Cc1ccccc1OCCCCCn1ccnc1	Bead autofluor 24874
CC(C)(C)OC(=O)N1CCN(S(=O)(=O)c2[nH]ncc2C(=O)O)CC1	none (no result: Bead autofluor, BoNT F protease, Anthrax LF prot, BoNT A protease)
Cc1ccccc1-c1nnn(CC(=O)NCc2ccc3c(c2)OCO3)n1	Bead autofluor 21659
CCC1C(=O)N=C(SCC(=O)Nc2cccc3ccccc23)NC1=O (stereo unspecified)	none
CCn1c(=O)c(C(=O)NCc2ccccc2)c(O)c2ccccc21	Anthrax LF prot 48
CCOc1ccc(C(=O)c2ccc(OCC)c(N)c2)cc1N	Bead autofluor 16397
COCCNC(=O)Nc1ccc2nc(-c3cccs3)c(-c3cccs3)nc2c1	BoNT F protease 41.6, Anthrax LF prot 57.4, BoNT A protease 132.5
CCOc1nc(-c2ccc(OC)cc2)ccc1-c1noc(C)n1	Bead autofluor 21728, BoNT A protease inconclusive
O=C(CCCCCN1C(=O)c2cccc3cccc(c23)C1=O)Nc1ccccc1C(F)(F)F	none (no result: Bead autofluor, BoNT F protease, Anthrax LF prot, BoNT A protease)
Cc1ccccc1NC(=O)c1oc2ccccc2c1C	none (no result: Bead autofluor, BoNT F protease, Anthrax LF prot, BoNT A protease)
COc1cccc(-c2[nH]nc3c2C(c2ccoc2)C(C#N)=C(N)O3)c1 (stereo unspecified)	Bead autofluor 21204, BoNT A protease inconclusive
Cc1cccc(CC(=O)Nc2cc(-c3cccs3)nn2-c2nc(-c3ccccc3)cc(=O)[nH]2)c1	none (no result: Bead autofluor, BoNT F protease, Anthrax LF prot, BoNT A protease)
CCCC(=O)Nc1c(C(=O)OCC)[nH]c2ccccc12	SSB-PriA inh 39
Cc1cc2nnc(SCC(=O)N3C(C)CCCC3C)n2c(N)n1 (stereo unspecified)	Bead autofluor 22651, BoNT A protease inconclusive
Cc1ccccc1-n1ncc2c(N3CCCCCC3)ncnc21	none (no result: Bead autofluor, BoNT F protease, Anthrax LF prot, BoNT A protease)
Cc1ccccc1NC(=O)Cc1nc(CSc2nnc(C3CCCCC3)n2N)cs1	Bead autofluor 22506
CN1CCN(c2ccccc2NC(=O)COc2ccc(Br)cc2)CC1	Bead autofluor 21142
CCOc1cc(-c2nc(-c3ccc(C)nc3OC)no2)cc(OCC)c1OCC	none
COC(=O)c1[nH]c2ccc(C)cc2c1NS(=O)(=O)c1ccc(OC)cc1OC	SSB-PriA inh 57.5 (no result: Bead autofluor, BoNT F protease, Anthrax LF prot, BoNT A protease)
CS(=O)(=O)c1ccc(N2CCN(c3ccccc3)CC2)c([N+](=O)[O-])c1	none (no result: Bead autofluor, BoNT F protease, Anthrax LF prot, BoNT A protease)
O=C1Cc2cc(NC(=O)C3CCCC3)ccc2N1	none (no result: Bead autofluor, BoNT F protease, Anthrax LF prot, BoNT A protease)
CN(C)C(=O)CSc1nnc([C@@H](N)Cc2ccccc2)o1	Bead autofluor 22809
NC(=O)C(c1ccc(Cl)cc1Cl)c1ncc(C(F)(F)F)cc1Cl (stereo unspecified)	Bead autofluor 19681, BoNT A protease inconclusive
COCCNC(=O)c1cc(-c2cccs2)on1	none
Cc1nc(C)c(C(=O)C2=C(O)C(=O)N(CCN(C)C)C2c2ccco2)s1 (stereo unspecified)	none
CN(C)S(=O)(=O)N(CC(=O)Nc1ccc(F)c(F)c1)c1ccccc1	Bead autofluor 19146
CCSc1ncnc2sc3c(c12)CCC3	Bead autofluor 20242

Bioassay records deposited in PubChem by several laboratories.
